Assay [1] concerns the target 5'-AMP-activated protein kinase catalytic subunit alpha-2 (Homo sapiens) (UniProt P54646). The note with it: at 1 µM.
Assay [2] deals with T1, NUAK family SNF1-like kinase 1 (Homo sapiens) (UniProt O60285).
T1 sequence (whole entry): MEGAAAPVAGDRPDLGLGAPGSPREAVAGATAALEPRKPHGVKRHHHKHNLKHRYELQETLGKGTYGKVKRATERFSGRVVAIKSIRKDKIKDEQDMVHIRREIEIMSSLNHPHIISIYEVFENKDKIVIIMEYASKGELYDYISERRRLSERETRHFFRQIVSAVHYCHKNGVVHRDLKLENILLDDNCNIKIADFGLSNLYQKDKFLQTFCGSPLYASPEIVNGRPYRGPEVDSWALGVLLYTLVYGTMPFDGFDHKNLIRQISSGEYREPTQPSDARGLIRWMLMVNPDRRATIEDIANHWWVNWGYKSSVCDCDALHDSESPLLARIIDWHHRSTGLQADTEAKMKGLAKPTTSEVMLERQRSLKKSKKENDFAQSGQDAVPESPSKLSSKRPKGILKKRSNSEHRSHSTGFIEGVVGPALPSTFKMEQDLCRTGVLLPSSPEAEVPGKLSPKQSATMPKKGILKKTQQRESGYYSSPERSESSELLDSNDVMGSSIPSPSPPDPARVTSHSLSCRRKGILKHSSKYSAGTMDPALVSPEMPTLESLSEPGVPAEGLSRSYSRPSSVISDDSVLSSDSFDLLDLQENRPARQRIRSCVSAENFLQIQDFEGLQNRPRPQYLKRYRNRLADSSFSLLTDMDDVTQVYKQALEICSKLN
The note with it: at 0.1 µM.

Assay [3] concerns the target T1, NUAK family SNF1-like kinase 1 (Homo sapiens). The note with it: at 1 µM.
Assay [4] deals with T2, Serine/threonine-protein kinase BRSK1 (Homo sapiens) (UniProt Q8TDC3).
T2 sequence (whole entry): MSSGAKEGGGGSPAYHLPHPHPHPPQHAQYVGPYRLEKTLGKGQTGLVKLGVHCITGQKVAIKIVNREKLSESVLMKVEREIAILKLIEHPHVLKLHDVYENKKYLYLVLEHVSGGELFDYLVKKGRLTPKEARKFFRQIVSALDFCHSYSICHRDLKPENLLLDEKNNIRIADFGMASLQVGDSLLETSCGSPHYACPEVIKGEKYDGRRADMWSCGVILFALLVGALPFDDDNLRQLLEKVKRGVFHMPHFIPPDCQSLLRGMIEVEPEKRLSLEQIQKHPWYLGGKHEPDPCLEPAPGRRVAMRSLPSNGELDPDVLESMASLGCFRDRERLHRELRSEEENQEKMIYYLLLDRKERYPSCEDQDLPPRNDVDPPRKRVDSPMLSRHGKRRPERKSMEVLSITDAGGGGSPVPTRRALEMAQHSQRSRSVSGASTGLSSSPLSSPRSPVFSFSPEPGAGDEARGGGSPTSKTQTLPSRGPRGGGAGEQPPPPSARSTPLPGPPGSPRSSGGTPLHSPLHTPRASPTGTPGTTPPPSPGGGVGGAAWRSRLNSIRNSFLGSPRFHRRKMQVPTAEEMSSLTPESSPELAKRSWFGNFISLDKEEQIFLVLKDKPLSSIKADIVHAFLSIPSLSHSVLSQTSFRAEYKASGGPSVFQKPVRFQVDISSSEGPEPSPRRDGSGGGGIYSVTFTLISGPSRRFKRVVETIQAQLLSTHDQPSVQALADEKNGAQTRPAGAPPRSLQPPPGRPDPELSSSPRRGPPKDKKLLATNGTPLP
Conditions: at 0.1 µM.

For assay [5], the target named is T2, Serine/threonine-protein kinase BRSK1 (Homo sapiens). Conditions: at 1 µM.
For assay [6], the target named is T3, Serine/threonine-protein kinase BRSK2 (Homo sapiens) (UniProt Q8IWQ3).
T3 sequence (whole entry): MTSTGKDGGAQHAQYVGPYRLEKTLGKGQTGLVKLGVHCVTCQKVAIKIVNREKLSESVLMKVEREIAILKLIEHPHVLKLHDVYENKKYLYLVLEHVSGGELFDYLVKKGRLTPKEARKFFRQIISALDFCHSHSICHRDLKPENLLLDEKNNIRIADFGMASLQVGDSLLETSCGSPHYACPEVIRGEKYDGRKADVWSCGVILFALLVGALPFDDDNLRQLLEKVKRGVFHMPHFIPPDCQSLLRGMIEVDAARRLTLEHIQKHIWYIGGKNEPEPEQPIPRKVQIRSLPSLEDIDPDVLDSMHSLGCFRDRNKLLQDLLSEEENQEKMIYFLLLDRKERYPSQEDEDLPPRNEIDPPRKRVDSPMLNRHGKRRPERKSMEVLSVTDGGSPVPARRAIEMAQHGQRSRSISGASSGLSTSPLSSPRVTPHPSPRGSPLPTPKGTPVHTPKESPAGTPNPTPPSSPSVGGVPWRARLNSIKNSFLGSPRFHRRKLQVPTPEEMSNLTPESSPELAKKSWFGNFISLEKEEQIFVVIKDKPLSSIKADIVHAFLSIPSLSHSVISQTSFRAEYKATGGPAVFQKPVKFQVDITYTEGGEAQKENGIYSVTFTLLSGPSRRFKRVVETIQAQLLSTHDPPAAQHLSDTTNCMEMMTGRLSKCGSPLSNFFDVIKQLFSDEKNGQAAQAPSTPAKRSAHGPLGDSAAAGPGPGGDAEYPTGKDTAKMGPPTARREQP
The note with it: at 0.1 µM.

In assay [7] the target is T3, Serine/threonine-protein kinase BRSK2 (Homo sapiens). The note with it: at 1 µM.
Assay [8] has as its target Calcium/calmodulin-dependent protein kinase type 1D (Homo sapiens) (UniProt Q8IU85). The note with it: at 0.1 µM.
The target is the same in assay [9]. The note with it: at 1 µM.
In assay [10] the target is Calcium/calmodulin-dependent protein kinase type II subunit alpha (Homo sapiens) (UniProt Q9UQM7). Conditions: at 0.1 µM.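 Note: reported values are averages (mean inhibition of CAMK2A).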
Calcium/calmodulin-dependent protein kinase type II subunit alpha (Homo sapiens), sequence (Q9UQM7 whole entry): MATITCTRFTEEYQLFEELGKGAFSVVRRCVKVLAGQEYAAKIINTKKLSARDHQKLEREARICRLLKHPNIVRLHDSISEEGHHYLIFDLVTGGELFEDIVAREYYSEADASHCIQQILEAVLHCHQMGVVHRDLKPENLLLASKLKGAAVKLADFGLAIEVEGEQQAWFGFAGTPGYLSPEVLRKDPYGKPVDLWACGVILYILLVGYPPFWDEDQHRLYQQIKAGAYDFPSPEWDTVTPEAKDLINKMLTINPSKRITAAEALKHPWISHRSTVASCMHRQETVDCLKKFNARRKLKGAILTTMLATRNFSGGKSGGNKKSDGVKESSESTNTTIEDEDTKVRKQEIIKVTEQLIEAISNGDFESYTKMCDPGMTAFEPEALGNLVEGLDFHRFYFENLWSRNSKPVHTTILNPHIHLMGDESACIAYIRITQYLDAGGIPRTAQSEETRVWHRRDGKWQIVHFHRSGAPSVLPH

5'-AMP-activated protein kinase catalytic subunit alpha-2 (Homo sapiens), sequence (P54646 whole entry, looked up): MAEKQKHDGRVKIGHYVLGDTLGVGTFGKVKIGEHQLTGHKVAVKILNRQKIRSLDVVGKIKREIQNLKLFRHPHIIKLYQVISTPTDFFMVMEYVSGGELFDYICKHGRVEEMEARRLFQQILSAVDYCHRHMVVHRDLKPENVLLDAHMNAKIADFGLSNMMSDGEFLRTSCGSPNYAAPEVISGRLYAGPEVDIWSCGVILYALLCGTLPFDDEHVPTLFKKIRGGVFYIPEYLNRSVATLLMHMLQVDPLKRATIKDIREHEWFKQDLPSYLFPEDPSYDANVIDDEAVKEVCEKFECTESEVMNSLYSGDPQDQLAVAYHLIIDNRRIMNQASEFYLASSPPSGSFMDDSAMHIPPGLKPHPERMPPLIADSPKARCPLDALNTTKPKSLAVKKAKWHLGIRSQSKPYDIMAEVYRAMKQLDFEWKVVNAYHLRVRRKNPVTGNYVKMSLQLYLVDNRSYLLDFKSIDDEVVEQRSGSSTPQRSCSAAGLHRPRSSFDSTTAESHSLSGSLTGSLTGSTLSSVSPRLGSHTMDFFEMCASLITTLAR
Calcium/calmodulin-dependent protein kinase type 1D (Homo sapiens), sequence (Q8IU85 whole entry, looked up): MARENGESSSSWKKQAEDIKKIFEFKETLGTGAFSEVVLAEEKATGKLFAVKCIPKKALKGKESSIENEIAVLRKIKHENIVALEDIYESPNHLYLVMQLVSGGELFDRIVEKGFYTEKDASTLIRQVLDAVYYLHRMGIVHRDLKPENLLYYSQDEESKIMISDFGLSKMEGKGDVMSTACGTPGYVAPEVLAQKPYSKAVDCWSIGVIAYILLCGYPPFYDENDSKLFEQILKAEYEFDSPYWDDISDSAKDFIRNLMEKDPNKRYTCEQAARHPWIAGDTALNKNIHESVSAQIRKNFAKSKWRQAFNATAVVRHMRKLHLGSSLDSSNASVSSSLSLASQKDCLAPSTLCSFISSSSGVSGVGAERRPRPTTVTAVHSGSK

Take `NS(=O)(=O)c1cccc(Nc2cc(-c3ccc(F)cc3)n[nH]2)c1`: the inhibition in assay [1] was 10.9%; in assay [2], -3.46%; in assay [3], 12.6%; in assay [4] it was 1.36%; in assay [5], 5.97%; in assay [6], 3.15%. Also, the inhibition in [7] was 11.2%; in assay [8], -0.34%; in assay [9], -0.05%; in assay [10], 2.68%.
Regarding `CN(C)CCCn1c(-c2nonc2N)nc2cnccc21`, the inhibition is 5.42% in [1]; 3.04% in assay [2]; -0.59% in assay [3]; 1.23% in [4]; 0.57% in assay [5]; 0.27% in [6]. For the same compound, the inhibition was 1.19% in assay [7], 0.27% in [8], -0.73% in [9] and 2.81% in assay [10].
On to `C[C@@H](Oc1cc(-n2cnc3ccc(OCC4CCN(C)CC4)cc32)sc1C(N)=O)c1ccccc1C(F)(F)F`, for which the inhibition in [1] turned out to be 14%; in assay [2], 50.5%; in [3], 76.6%; in assay [4], 22.4%; in assay [5], 61.1%; in assay [6], 33.9%. Moreover, the inhibition in assay [7] is 74.5%; in assay [8] it was 0%; in assay [9], 4.15%; in assay [10], -0.63%.
Consider `COC(=O)c1ccc2c(c1)C(=Cc1cc(Br)c(O)c(Br)c1)C(=O)N2`, for which the inhibition in assay [1] was 4.79%; in [2], -1.29%; in assay [3], 2.73%; in assay [4] it was 3.81%; in assay [5], 2.04%; in assay [6], 0.42%. Also, the inhibition in assay [7] came out at 5.14%; in assay [8], 0.26%; in assay [9] it was 3.35%; in [10], 2.97%.
Consider `COc1cccc(-n2nc(C)c3c(N/N=C(\C)c4ccncc4)ncnc32)c1`, for which the inhibition in [1] is 1.4%; in [2], 3.11%; in assay [3] it was 2.97%; in [4], 0.77%; in assay [5], -2.02%; in [6] it was -0.07%. Further, the inhibition was 0.93% in assay [7], -0.6% in assay [8], 2.19% in assay [9] and -1.72% in assay [10].
`Nc1ccc(C#Cc2cncnc2Nc2ccc(OCc3cccc(F)c3)c(Cl)c2)cc1`: the inhibition in [1] is 2.03%; in [2], 1.31%; in [3], -1.87%; in assay [4] it was 1.62%; in assay [5], 0.9%; in assay [6], 1.82%. Also, the inhibition amounted to 1.94% in [7], 0.26% in assay [8], 0.65% in assay [9] and 1.19% in [10].
Turning to `Cc1cc(-c2ccccn2)cc(C)c1/C=C/c1cncc(-c2nn[nH]n2)c1`, the inhibition is 3.78% in assay [1]; 2.95% in assay [2]; 6.85% in assay [3]; 2.2% in assay [4]; -0.86% in assay [5]; 1.67% in assay [6]. Besides, the inhibition in assay [7] amounted to 3.37%; in [8], 0.06%; in [9] it was 0.67%; in assay [10], 2.42%.
With `CCS(=O)(=O)c1ccc(OC)c(Nc2nccc(N(C)c3ccc4c(C)n[nH]c4c3)n2)c1`, the inhibition was 3.91% in [1]; -0.8% in assay [2]; -2.26% in assay [3]; 0.17% in assay [4]; 4.69% in [5]; 3.82% in assay [6]. For the same compound, the inhibition in assay [7] was found to be 4.12%; in assay [8], 3.64%; in [9], 0.51%; in assay [10], 2.57%.
With `Cc1ccc(NC(=O)CC2CC2)cc1-c1ccc(C(=O)NCC2CC2)cc1`, the inhibition in assay [1] was 3.66%; in [2], 2.19%; in assay [3], 3.71%; in assay [4] it was -0.17%; in assay [5] it was 0.46%; in [6], 1.82%. In addition, the inhibition in [7] worked out at 3.93%; in [8], 0.97%; in [9], 0.89%; in assay [10] it was 2.5%.
For the compound `COc1cc(Nc2nccc(-c3cnn4ncccc34)n2)cc(OC)c1`, the inhibition came to 17.4% in assay [1]; 69.1% in assay [2]; 84.8% in [3]; 1.03% in [4]; 5.11% in assay [5]; 0.3% in assay [6]. Also, the inhibition turned out to be 6.76% in assay [7], 0.86% in assay [8], 6.41% in assay [9] and 3.61% in [10].
For `Oc1cccc(-c2nc(-c3ccccc3)[nH]c2-c2ccncc2)c1`, the inhibition in assay [1] was 4.6%; in assay [2], 0.46%; in [3] it was 2.27%; in [4], -0.48%; in assay [5], 1.89%; in [6], 1.98%. Also, the inhibition was 4.34% in assay [7], 0.26% in assay [8], 1.01% in assay [9] and 3.36% in assay [10].
Regarding `Cc1ccc2c(-c3ccnc(Nc4cccc(C(F)(F)F)c4)n3)c(-c3ccccc3)nn2n1`, the inhibition stood at 3.47% in assay [1]; 4.18% in [2]; 5.3% in [3]; 2.22% in assay [4]; 1.34% in [5]; 1.33% in assay [6]. The inhibition in [7] turned out to be 3.25%; in assay [8] it was 0.64%; in assay [9] it was 2.72%; in assay [10], 2.64%.
`CS(=O)(=O)Nc1cccc(-c2ccc3c(NC(=O)C4CC4)n[nH]c3c2)c1`: the inhibition in assay [1] was 6.02%; in assay [2] it was -0.11%; in [3], 1.95%; in [4] it was 3.46%; in [5], 18.7%; in assay [6], 2.32%. Also, the inhibition in assay [7] amounted to 19.1%; in assay [8], 2.26%; in assay [9], 1.87%; in assay [10], 7.84%.
Consider `Cc1cc(O)cc(C)c1/C=C/c1cncc(C(=O)N(C)C)c1`, for which the inhibition in assay [1] is 4.38%; in [2], 1.62%; in [3] it was 8.58%; in [4] it was 2.98%; in assay [5] it was 8.54%; in [6], 3.48%. Further, the inhibition in assay [7] was 6.07%; in [8], -0.81%; in assay [9] it was 2.29%; in assay [10], 3.26%.
Consider `CS(=O)(=O)CCNCc1nc(-c2ccc3ncnc(Nc4ccc(OCc5cccc(C(F)(F)F)c5)cc4)c3c2)cs1`, for which the inhibition is 2.15% in assay [1]; 0.06% in assay [2]; 2.2% in assay [3]; 2.31% in assay [4]; -0.57% in assay [5]; 0.24% in assay [6]. Also, the inhibition in assay [7] is 1.3%; in [8], -0.5%; in assay [9], 2.37%; in assay [10], 1.59%.
As to `NS(=O)(=O)c1ccc(-c2cc3ccncc3cc2OCc2ccccc2)cc1`, the inhibition in assay [1] was 2.32%; in assay [2], -0.67%; in [3], -0.08%; in assay [4], -0.48%; in assay [5], 0.47%; in [6], 0.96%. Also, the inhibition in assay [7] was 2.69%; in assay [8], -6.04%; in [9], 0.65%; in assay [10], 1.83%.
As to `N#Cc1c(NC(=O)c2ccccc2F)sc2c1CCCC2`, the inhibition came out at 0.55% in [1]; 2.6% in assay [2]; 3.42% in [3]; 0.36% in [4]; 1.62% in [5]; 1.76% in [6]. For the same compound, the inhibition in [7] was 3.8%; in assay [8], -0.22%; in [9], 0.3%; in assay [10] it was -2.24%.

Usually inhibition stands for the change of the read-out against control, counted positive when it falls.
